# Compounds with a hit are over-represented: about 3.5% of the library has one in this group of screens.
# TEAD-YAP inh – TEAD-YAP interaction inhibition. HEK-TIYL cells, TEAD-Gal4/YAP UAS-luciferase luminescence. inhibition, % at 9.12 µM. actives 1.4% (n = 640,000); in the data active means inhibition above about 32%
# MITF primary – human MITF inhibition, primary screen; O75030; AlphaScreen MITF homodimerization, bead proximity signal; inhibition, % at 2.6 µM; actives 0.91% (n = 650,000); in the data active means inhibition above about 50%
# FBW7 activator – activators of human E3 ligase FBW7. AlphaScreen FBW7–phospho-cyclin E peptide binding, activator screen. actives 0.13% (n = 650,000). normalized activity (activation), % at 26.1 µM; in the data active means normalized activity above about 1.9%;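 further: purified mutant Fbw7 with reduced substrate affinity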
# Target sequence (Q969H0 whole entry, looked up): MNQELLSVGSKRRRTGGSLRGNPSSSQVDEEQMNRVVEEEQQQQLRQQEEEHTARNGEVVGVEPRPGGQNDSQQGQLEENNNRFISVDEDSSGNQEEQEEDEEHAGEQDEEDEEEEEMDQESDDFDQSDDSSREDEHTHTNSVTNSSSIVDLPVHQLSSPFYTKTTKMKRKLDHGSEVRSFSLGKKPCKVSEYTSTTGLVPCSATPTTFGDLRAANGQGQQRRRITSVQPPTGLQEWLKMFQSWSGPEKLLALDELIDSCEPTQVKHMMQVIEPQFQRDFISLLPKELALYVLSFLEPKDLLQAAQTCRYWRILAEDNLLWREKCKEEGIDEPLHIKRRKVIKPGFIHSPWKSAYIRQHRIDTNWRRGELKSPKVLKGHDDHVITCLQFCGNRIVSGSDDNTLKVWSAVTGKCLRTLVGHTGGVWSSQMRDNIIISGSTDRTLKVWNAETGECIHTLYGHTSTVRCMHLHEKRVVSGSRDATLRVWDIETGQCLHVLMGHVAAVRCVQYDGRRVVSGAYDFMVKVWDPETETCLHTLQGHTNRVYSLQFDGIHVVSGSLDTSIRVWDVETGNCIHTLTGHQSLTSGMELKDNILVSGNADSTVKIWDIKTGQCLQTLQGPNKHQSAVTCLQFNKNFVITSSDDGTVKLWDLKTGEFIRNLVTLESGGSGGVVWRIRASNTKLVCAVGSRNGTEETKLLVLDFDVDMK
# GPR151 ag – activators of human GPR151. actives 1% (n = 650,000). activation, % at 11.2 µM. Q8TDV0. PathHunter beta-arrestin GPR151 cells, luminescence; in the data active means activation above about 4.9%
# Hits are given with their value; i = inactive; ! = not active in a repeat.
SMILES,TEAD-YAP inh,MITF primary,FBW7 activator,GPR151 ag
CCOC(=O)c1c(C)oc2c1c1c(c3ccccc32)OCN(C(C)c2ccccc2)C1 (stereo not given),i,i,i,i
CCOC(=O)c1c(/N=C(\C)c2sc3ccccc3c2O)sc(C)c1C,i,i,i,i
CN1CCN(c2ccnc3c(-c4ccc(CO)cc4)cnn23)CC1,i,i,i,i
CC1(C)CC(=O)C2=C(C1)Nc1ccccc1N1C(=O)c3ccccc3C21 (stereo not given),i,i,i,i
Cc1nc2c(cnn2-c2ccccc2)c(=O)n1-c1cccc2ccccc12,37,i,i,i
COc1ccc2c(c1)C(=NNC(N)=S)c1cc(OC)ccc1-2,49.6,i,i,i
Cc1c(S(=O)(=O)Nc2cccc(Cl)c2)c(=O)n(C)c(=O)n1C,i,i,i,i
CCN(CC)c1ccc2c(Cl)c(Br)c(=O)oc2c1,i,i,6.2,i
CN(C)c1ncc(/C=C2/C(=O)NC(=O)N(CCc3ccccc3)C2=O)cn1,i,i,i,i
COc1cc(CNCCO)cc(Br)c1OCc1ccccc1,i,i,i,i
COc1cccc(CSc2nc3ccncc3[nH]2)c1,69.1,i,i,i
O=[N+]([O-])c1ccccc1N1CCN(S(=O)(=O)c2ccc3ccccc3c2)CC1,i,i,i,i
COc1ccc(C2Nc3ccccc3C(=O)N2c2ccc(C)cc2)cc1 (stereo not given),i,i,i,i
O=C(NCc1cccnc1)c1csc(N2CCC(N3CCOCC3)CC2)n1,i,i,i,i
Cc1ccccc1OCCCC(=O)Nc1nnc(C(C)C)s1,i,i,i,i
NCCCC[C@@H]1NC(=O)[C@H]2CN(C(=O)NCc3ccccc3)CCN2C1=O,i,i,i,i
Cc1ccc(/C=N/NC(=O)c2c(-c3ccc([N+](=O)[O-])cc3)nnn2-c2nonc2N)o1,i,i,i,i
O=C(CC(O)(C(F)(F)F)C(F)(F)F)Nc1cccc(C(F)(F)F)c1,84,56,i,i
Cc1ccc(N/C(=N/S(=O)(=O)c2cccs2)c2ccccc2)cc1F,40,i,i,i
Cc1cnc(Nc2ccncc2)nc1NCCOc1ccccc1,i,i,i,i
NCCNCCCOc1ccc(Br)cc1Cl,i,i,i,i
CC1(C)CC(=O)C2=C(C1)N(c1ccc(O)cc1)C(=O)CC2c1ccc([N+](=O)[O-])cc1 (stereo not given),i,i,i,i
Cc1c2oc3c(C)ccc(C(=O)C4CCCCO4)c3nc-2c(C(=O)C2CCCCO2)c(N)c1=O (stereo not given),96,i,i,i
Cc1ccc(OCC(=O)Nc2nccs2)cc1C,75,i,i,i
Cc1ccc(C(=O)N/C(=C\c2ccc(F)cc2)C(=O)Nc2c(C)n(C)n(-c3ccccc3)c2=O)cc1,i,i,i,i
SMILES,TEAD-YAP inh,MITF primary,FBW7 activator,GPR151 ag
COc1cc(C(=O)Nc2nc(-c3ccc(C)cc3C)cs2)cc(OC)c1OC,32.3,i,i,i
C=CCc1ccccc1OCC(O)Cn1c(C)nc2ccccc21 (stereo not given),40,i,i,i
CC(=O)c1c(C)n(-c2ccc(N(C)C)cc2)c2ccc(O)cc12,40,i,i,i
Cc1cc(C)nc(/N=C(\N)Nc2ccc(C(C)C)cc2)n1,35,i,i,i
COc1ccc2[nH]c(=O)c(CN(Cc3cccnc3)C(=O)Nc3ccc(F)cc3)cc2c1,46.1,i,i,i
COc1ccc(-c2nc(C(N)=O)c3[nH]c(=O)n(-c4cccc(Cl)c4)c3n2)cc1O,63,i,i,i
COc1ccc(C2C=C(c3ccc(C)cc3)Nc3ncnn32)cc1OC (stereo not given),54,i,i,i
Cc1nc(C)c(C(=O)N2CCN(Cc3csc(-c4ccccc4)n3)CC2)s1,39.8,i,i,i
CCOc1ccc2nc(NC(=O)c3ccc(Cl)c(Cl)c3)sc2c1,i,i,i,i
CC(=O)Nc1ccc(OCCC[n+]2ccccc2)cc1,i,i,1.9,i
CCOC(=O)CS(=O)(=O)c1ccc(C(=O)N2CCN(c3cc(C)ccc3C)CC2)cc1[N+](=O)[O-],i,i,i,i
Cc1ccc(-c2cccc3cnc(NC4CCC(C(=O)N5CCCC5)CC4)nc23)cn1 (stereo not given),45!,i,i,i
O=C(Cc1noc2ccccc12)Nc1cccc(-c2ccc(N3CCCC3)nn2)c1,47.9,i,i,i
CN(C)/C=N/C1=C(C#N)C(c2ccc3c(c2)OCO3)c2ccc3ccccc3c2O1 (stereo not given),44.7,i,i,i
O=C(N/N=C/c1ccc(O)cc1O)c1ccc2c(c1)OCCO2,61,i,i,i
O=C(Nc1ccc(C23CC4CC(CC(c5ccccc5)(C4)C2)C3)cc1)c1cc([N+](=O)[O-])ccc1Cl,59,i,i,i
CN(C)c1nc(Nc2ccc(F)cc2)c2cnn(C)c2n1,i,i,i,i
O=C(O)c1cc(N=Cc2c(O)n(Cc3ccco3)c(=O)[nH]c2=O)ccc1Cl,i,76.2,i,i
COc1cccc(C(=O)N2CCN(Cc3ccccc3[N+](=O)[O-])CC2)c1,i,i,i,i

# Source: PubChem BioAssay (The Scripps Research Institute Molecular Screening Center)
